Compound activity: PubChem, several laboratories
Measles CPE: protection of cells from measles virus; hit rate 1.5% among 140,000; protection (pct of control), % at 4 µM; AID 841; Measles virus-infected cells, CPE protection, absorbance; in the data active = protection mostly above about 24%, no sharp cut-off; inactive = mostly below about 26%
CYP2C9 inh: blocks human cytochrome P450 2C9 | CYP2C9 Supersomes, luciferin-H conversion, luminescence | inhibition, % at 5 µM | AID 777 | hit rate 20% among 96,000;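 active = blocking of liver enzyme CYP2C9 beyond about 50% at 5 µM, limit read from the data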
CYP2C19 activ: activators of human cytochrome P450 2C19 | activation factor at 5 µM | 96,000 tested, under 10 active | AID 1025 | recombinant CYP2C19, luciferin-H EGE luminescence; hits give high values; 0 = fully inhibited enzyme, 1 = untreated enzyme;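 active = activation factor of at least 2 at 5 µM in the primary screen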;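 also: 0 = wells with 2.5 mM tranylcypromine and 1 = vehicle-only wells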
Target sequence (P33261 whole entry, looked up): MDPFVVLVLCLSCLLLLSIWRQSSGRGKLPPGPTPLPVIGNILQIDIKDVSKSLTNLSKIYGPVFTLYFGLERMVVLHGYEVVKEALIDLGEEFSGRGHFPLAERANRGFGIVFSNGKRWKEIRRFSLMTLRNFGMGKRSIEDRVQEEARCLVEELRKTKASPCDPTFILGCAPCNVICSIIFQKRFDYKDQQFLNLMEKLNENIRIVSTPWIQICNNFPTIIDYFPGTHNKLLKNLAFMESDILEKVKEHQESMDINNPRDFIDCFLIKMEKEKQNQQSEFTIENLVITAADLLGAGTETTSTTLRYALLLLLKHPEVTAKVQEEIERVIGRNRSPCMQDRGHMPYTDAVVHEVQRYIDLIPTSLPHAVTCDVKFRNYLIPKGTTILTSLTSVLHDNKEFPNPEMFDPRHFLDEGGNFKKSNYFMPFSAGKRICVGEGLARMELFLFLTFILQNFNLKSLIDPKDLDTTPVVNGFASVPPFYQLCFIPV
CYP2C9 activ: CYP2C9 (human) activation; hit rate 1.4% among 96,000; recombinant CYP2C9, luciferin-H conversion, luminescence; hits give high values; factor 1 = untreated enzyme, 0 = blocked; activation factor at 5 µM; AID 1024;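 active = activation factor of 2 or more for CYP2C9 at a 5 µM dose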;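 also: 0 = sulfaphenazole-blocked wells and 1 = vehicle-only wells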
CYP2C19 inh: human CYP2C19 inhibition | CYP2C19 Supersomes, luciferin-H EGE luminescence, 30 min | inhibition, % at 5 µM | hit rate 21% among 96,000 | AID 778;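 active = CYP2C19 inhibition above a set limit at 5 µM in the primary screen, cut at about 50% in these data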;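 also: plate controls were negative control wells for no effect and 2.5 mM tranylcypromine positive control for full effect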
Active calls of the source: *; / = not tested or not shown. Rows were chosen to be rich in hits. Some 22% of all compounds tested hit in one or more screens of this group.

SMILES | Measles CPE | CYP2C9 inh | CYP2C19 activ | CYP2C9 activ | CYP2C19 inh
S=C(Nc1ccccc1)N1CCn2c1nc1ccccc12 | 8.5 | 9.4 | 1 | 0.9 | 4.9
O=C(Nc1ccc2nc(-c3ccccc3)[nH]c2c1)c1ccco1 | 10.3 | 57.7* | 0.4 | 0.4 | 60.8*
CCn1c(=O)cc(SCC(=O)N2CCN(c3ccccc3OC)CC2)c2ccccc21 | 18.4 | -129.1 | 0.6 | 2.3* | 43.2
CC1CCCCN1C(=S)NCCc1ccccc1 (stereo not drawn) | 5.7 | 26.6 | 0 | 0.7 | 95.9*
COc1ccc(C2C(C(=O)c3sc(C)nc3C)=C(O)C(=O)N2CCN(C)C)cc1 (stereo not drawn) | 14.8 | -7.5 | 1.1 | 1.1 | -5.5
Cn1c2ccccc2c2ncn(CCC3=CCCCC3)c(=O)c21 | 12.3 | 83.8* | 0.3 | 0.2 | 71.0*
Cn1c(COc2ccc(Cl)cc2)nnc1SCc1ncc(-c2ccccc2)o1 | 11.7 | -49.1 | 0.6 | 1.5 | 44.8
COc1ccc(-c2cc3nc(C)cc(N)n3n2)cc1 | 11.7 | 29.7 | 0.2 | 0.7 | 77.1*
O=C(CNC1CCCCCC1)Nc1ccccc1N1CCCCC1 | 4.7 | 23.5 | 0.4 | 0.8 | 56.6*
C=CCc1cccc2cc(C(=O)N3CCN(C(=O)c4ccco4)CC3)c(=O)oc12 | 7.5 | -125.0 | 1.1 | 2.3* | -6.7
COc1cccc(N(CC(=O)O)S(=O)(=O)c2ccccc2)c1 | 8.3 | -9.8 | 1.2 | 1.1 | -21.0
O=C(O)CCSc1nc2ccccc2c(=O)[nH]1 | 23.0 | / | / | / | /
COc1ccc(-c2nn(-c3ccccc3)cc2C#N)cc1 | 1.6 | 12.2 | 1 | 0.9 | 3.3
N=C(N)SCc1ccccn1 | 6.9 | / | / | / | /
Cc1n[nH]c(C)c1S(=O)(=O)N1CCC(C(=O)N2CCn3c2nc2ccccc23)CC1 | 5.6 | 42.5 | 0.3 | 0.6 | 66.0*
O=C(c1cccc(Cl)c1)N1CCN(C2CCCCCC2)CC1 | 3.4 | 8.9 | 0.8 | 0.9 | 19.0
COc1cccc(-c2nnn(C/C(N)=N/O)n2)c1 | 13.9 | / | / | / | /
CNC(=O)C1=NCCCc2cc(OC)c(OC)cc21 | 3.5 | -5.1 | 1.2 | 1.1 | -19.2
Cc1cc(C)cc(C(=O)N2CC(C)OC(C)C2)c1 (stereo not drawn) | 16.4 | 88.3* | 1 | 0.1 | 0.1
CN(C)CCn1c(=S)[nH]c2ccccc2c1=O | 2.4 | 2.1 | 1.1 | 1 | -9.5
Cc1nn(CC(=O)NCc2cccc3ccccc23)c(=O)c2ccccc12 | 11.7 | -115.4 | 1 | 2.2* | -1.0
O=C(CSCc1ccc(Cl)cc1)Nc1cccc(C(=O)Nc2ccccc2C(=O)O)c1 | 3.8 | 97.5* | 0.7 | 0 | 34.0
CC12CCC(C(=O)NCc3ccc(Cl)cc3)(OC1=O)C2(C)C (stereo not drawn) | 8.8 | 46.2 | 0.2 | 0.5 | 83.6*
NC(=O)C1CCCN(Cc2ccc(Cl)cc2)C1 (stereo not drawn) | 7.6 | 8.1 | 0.6 | 0.9 | 42.6
CCOc1nnc(C)c2c(C)n(-c3ccc(Cl)cc3)nc12 | 11.6 | -4.2 | 1.1 | 1 | -5.0
SMILES | Measles CPE | CYP2C9 inh | CYP2C19 activ | CYP2C9 activ | CYP2C19 inh
Nc1c(C(=O)NCc2ccco2)c2nc3ccccc3nc2n1CCc1ccccc1F | 0.3 | 51.8* | 0.6 | 0.5 | 38.2
Cc1ccc(S(=O)(=O)NCCC(c2ccc(F)cc2)c2ccco2)cc1 (stereo not drawn) | 6.2 | / | / | / | /
CCOC(=O)N1CCN(C(=O)c2cnc(Nc3ccccc3OC)c3ccccc23)CC1 | 3.3 | 28.5 | 0.9 | 0.7 | 12.0
Cc1cc(C)cc(Oc2ccc(N)cc2)c1 | 7.5 | -77.1 | 0.2 | 1.8 | 81.5*
Cc1nn(C)c(C(=O)N/N=C/c2cccc3ccccc23)c1Cl | 4.8 | / | / | / | /
CC(=O)c1cc(C#N)c(Oc2cccc(C(F)(F)F)c2)nc1C | 6.1 | 10.4 | 0.8 | 0.9 | 16.8
O=S(=O)(NC(=NC1CCCC1)C(F)(F)F)c1ccccc1 | 6.4 | -40.6 | 0.3 | 1.4 | 65.6*
Cc1c(NC(=O)c2ccc(F)cc2)c(=O)n(-c2ccccc2)n1C | 3.3 | -15.3 | 1.2 | 1.2 | -18.2
O=C(CC(C(=O)N1CCc2ccccc21)n1ccnc1)N1CCc2ccccc2C1 (stereo not drawn) | 11.2 | 49.5 | 0.3 | 0.5 | 73.2*
CN(C)c1ccc(-c2nn3c(C4CCCCC4)nnc3s2)cc1 | 23.8 | 54.7* | 0.5 | 0.5 | 51.7*
CCn1ncc(C(=O)Nc2ccccc2C)c1C | 5.3 | / | / | / | /
Cc1cccc(OCC(=O)Nc2cc(C)ccc2O)c1 | 9.5 | 16.1 | 0.4 | 0.8 | 60.4*
O=C(NCCN1CCN(c2ccccc2)CC1)c1ccc(NC(=O)C2CCCO2)cc1 (stereo not drawn) | 3.7 | -5.0 | 0.5 | 1.1 | 52.0*
CN1C(=O)NC(NC(=O)c2ccco2)(C(F)(F)F)C1=O (stereo not drawn) | 12.4 | -0.1 | 1 | 1 | -1.9
C=CCn1c(N)c(C(=O)NCc2cccnc2)sc1=S | 3.5 | 77.5* | 0 | 0.2 | 96.1*
COC(=O)C1=C(C)OC(N)=C(C#N)C1c1ccco1 (stereo not drawn) | 5.3 | / | / | / | /
O=C(CSc1nc2ccccc2c(=O)n1-c1ccccc1)NCc1ccc2c(c1)OCO2 | 8.4 | 18.4 | 0.8 | 0.8 | 18.6
Cc1cccnc1Nc1nc(-c2ccc(O)cc2)cs1 | 2.3 | 63.1* | 0.1 | 0.4 | 88.1*
Cc1cc(NC(=O)c2oc3ccccc3c2C)ccc1-n1cnnn1 | 1.6 | 77.3* | 0.6 | 0.2 | 43.1
O=C(NC12CC3CC(CC(C3)C1)C2)c1ccc(-c2ccccc2Cl)o1 | -0.9 | 1.9 | 0.7 | 1 | 27.9
C=CCN1C(=O)/C(=C\c2ccc(Cl)cc2)N=C1SCC(=O)NCCC | 13.1 | 13.7 | 0.8 | 0.9 | 21.5
Cc1oc(C)c2c(=O)ccc3c(c12)OC(N)=C(C#N)C3c1ccccc1 (stereo not drawn) | 1.4 | 48.4 | 0.6 | 0.5 | 39.1
CCOc1ccc(OCC)c(NC(=O)C2CCCN2S(=O)(=O)c2cccc3cccnc23)c1 (stereo not drawn) | 2.5 | -64.0 | 0.6 | 1.6 | 41.0
CCc1ccccc1N1CCN(S(=O)(=O)c2cc(OC)ccc2OC)CC1 | 19.5 | 98.7* | 0 | 0 | 100.0*
